Source: article PMC7862700, “An all-to-all approach to the identification of sequence-specific readers for epigenetic DNA modifications on cytosine”

Tests used:
Assay in all cases: DAPPL (digital affinity profiling via proximity ligation, sequencing); 10 mM Tris-HCl pH 7.5, 50 mM NaCl, 1 mM DTT, 4% glycerol, room temperature, 30 min; GST-TFs on glutathione beads, 16-mer random dsDNA library, 0.1% formaldehyde crosslink after washing; high values mean tight binding
Details in all cases: protein: recombinant; tags: N-terminal GST; dsDNA, one strand shown
[1] = target: T1, FLI1 (Homo sapiens, UniProt Q01543 1-452)
T1 sequence: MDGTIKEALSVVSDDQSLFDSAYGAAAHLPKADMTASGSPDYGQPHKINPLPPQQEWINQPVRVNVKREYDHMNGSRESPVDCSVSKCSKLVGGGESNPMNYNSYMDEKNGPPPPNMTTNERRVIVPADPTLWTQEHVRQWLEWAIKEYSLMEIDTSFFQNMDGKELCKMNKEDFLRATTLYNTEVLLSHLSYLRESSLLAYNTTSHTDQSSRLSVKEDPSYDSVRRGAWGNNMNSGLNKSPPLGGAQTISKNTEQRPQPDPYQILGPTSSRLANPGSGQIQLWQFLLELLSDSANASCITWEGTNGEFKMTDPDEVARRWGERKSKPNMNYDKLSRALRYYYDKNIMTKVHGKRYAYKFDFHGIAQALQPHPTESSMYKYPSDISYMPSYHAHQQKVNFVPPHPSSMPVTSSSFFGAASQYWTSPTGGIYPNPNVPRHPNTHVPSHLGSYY
How it was run: (§1)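 Human transcription factors carrying a GST fusion were produced in yeast, bound to glutathione beads, tagged with DNA barcodes and pooled together with a tag-only sample. Each pool was held with 200 nmole of a random double-stranded 16-mer DNA library in Tris/NaCl/DTT/glycerol buffer for 30 min at room temperature, then washed, crosslinked in 0.1% formaldehyde, proximity-ligated with BsaI/T4 ligase (1 h, 37 °C), PCR-amplified and sequenced on an Illumina NextSeq500. Binding signal is the read frequency of each hexamer for a given factor divided by its frequency in the tag-only sample.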

[2] = target: T2, ELK1 (Homo sapiens, UniProt P19419 1-428)
T2 sequence: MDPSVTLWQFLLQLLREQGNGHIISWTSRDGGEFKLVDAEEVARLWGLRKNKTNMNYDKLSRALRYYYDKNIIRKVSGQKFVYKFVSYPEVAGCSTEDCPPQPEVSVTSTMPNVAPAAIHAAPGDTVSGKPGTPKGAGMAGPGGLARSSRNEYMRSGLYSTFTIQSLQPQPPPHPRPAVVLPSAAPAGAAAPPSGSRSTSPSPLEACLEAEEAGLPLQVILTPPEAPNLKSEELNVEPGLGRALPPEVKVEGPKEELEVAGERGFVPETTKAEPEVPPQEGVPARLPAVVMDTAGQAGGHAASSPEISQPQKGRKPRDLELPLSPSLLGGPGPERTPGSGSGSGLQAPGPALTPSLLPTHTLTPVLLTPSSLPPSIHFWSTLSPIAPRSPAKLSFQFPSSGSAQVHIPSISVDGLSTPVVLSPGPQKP
How it was run: as §1

[3] = target: T3, GABPA (Homo sapiens, UniProt Q06546 1-454)
T3 sequence: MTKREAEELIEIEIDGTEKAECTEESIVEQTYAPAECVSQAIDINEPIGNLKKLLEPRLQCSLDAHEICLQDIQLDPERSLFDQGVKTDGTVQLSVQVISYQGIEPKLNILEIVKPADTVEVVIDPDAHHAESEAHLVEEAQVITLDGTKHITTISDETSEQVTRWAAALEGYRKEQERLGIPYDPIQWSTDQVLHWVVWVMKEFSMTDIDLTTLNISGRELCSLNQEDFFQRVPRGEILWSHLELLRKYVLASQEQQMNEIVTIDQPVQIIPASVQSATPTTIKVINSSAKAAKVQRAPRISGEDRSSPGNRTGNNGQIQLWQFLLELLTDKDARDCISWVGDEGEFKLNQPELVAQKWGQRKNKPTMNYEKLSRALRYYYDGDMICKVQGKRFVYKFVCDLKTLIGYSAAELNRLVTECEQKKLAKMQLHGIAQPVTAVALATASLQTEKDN
How it was run: as §1

[4] = target: T4, ERG (Homo sapiens, UniProt P11308 1-479)
T4 sequence: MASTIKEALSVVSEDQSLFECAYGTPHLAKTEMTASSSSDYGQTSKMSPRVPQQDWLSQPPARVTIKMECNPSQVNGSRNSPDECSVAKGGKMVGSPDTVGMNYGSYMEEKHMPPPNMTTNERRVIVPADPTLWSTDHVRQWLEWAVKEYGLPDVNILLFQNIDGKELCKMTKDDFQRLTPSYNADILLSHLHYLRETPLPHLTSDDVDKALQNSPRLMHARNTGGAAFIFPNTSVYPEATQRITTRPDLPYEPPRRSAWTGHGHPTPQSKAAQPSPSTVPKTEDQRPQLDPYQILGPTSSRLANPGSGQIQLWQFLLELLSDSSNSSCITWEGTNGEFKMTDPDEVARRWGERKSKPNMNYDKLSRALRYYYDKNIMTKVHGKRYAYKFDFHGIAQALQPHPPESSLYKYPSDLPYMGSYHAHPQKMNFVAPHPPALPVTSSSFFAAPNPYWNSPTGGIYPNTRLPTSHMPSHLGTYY
How it was run: as §1

[5] = target: ELF1 (Homo sapiens, UniProt P32519 1-619)
How it was run: as §1

[6] = target: T5, EHF (Homo sapiens, UniProt Q9NZC4 1-300)
T5 sequence: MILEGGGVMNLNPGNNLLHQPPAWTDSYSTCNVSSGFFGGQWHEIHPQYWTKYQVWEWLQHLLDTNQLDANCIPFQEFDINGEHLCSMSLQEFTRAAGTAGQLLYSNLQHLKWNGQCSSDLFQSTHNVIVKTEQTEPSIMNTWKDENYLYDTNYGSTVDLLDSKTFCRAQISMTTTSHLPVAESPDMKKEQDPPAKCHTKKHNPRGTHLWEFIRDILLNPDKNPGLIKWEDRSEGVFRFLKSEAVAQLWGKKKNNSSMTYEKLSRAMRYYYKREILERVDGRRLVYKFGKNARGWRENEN
How it was run: as §1

[7] = target: SPI1 (Homo sapiens, UniProt P17947 1-270)
How it was run: as §1

[8] = target: SPIB (Homo sapiens, UniProt Q01892 1-262)
How it was run: as §1

[9] = target: T6, ELK3 (Homo sapiens, UniProt P41970 1-407)
T6 sequence: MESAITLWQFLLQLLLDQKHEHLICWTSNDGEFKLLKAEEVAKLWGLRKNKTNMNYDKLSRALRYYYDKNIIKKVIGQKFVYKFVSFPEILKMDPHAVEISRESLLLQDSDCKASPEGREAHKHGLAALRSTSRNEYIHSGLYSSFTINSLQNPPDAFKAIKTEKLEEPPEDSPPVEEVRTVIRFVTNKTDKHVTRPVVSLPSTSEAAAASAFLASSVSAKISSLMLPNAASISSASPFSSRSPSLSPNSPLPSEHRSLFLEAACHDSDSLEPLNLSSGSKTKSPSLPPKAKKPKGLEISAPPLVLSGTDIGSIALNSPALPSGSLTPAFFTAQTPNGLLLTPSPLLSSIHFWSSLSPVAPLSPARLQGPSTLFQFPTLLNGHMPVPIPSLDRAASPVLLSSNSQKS
How it was run: as §1

SPIB, sequence (Q01892 whole entry): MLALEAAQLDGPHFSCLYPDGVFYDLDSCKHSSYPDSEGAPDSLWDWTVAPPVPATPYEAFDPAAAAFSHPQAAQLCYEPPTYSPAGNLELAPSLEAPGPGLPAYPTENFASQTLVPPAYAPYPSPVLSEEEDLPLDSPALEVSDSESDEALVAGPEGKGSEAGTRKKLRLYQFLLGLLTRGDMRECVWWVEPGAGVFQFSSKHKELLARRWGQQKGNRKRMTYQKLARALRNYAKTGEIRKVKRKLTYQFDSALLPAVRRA
ELF1, sequence (P32519 whole entry): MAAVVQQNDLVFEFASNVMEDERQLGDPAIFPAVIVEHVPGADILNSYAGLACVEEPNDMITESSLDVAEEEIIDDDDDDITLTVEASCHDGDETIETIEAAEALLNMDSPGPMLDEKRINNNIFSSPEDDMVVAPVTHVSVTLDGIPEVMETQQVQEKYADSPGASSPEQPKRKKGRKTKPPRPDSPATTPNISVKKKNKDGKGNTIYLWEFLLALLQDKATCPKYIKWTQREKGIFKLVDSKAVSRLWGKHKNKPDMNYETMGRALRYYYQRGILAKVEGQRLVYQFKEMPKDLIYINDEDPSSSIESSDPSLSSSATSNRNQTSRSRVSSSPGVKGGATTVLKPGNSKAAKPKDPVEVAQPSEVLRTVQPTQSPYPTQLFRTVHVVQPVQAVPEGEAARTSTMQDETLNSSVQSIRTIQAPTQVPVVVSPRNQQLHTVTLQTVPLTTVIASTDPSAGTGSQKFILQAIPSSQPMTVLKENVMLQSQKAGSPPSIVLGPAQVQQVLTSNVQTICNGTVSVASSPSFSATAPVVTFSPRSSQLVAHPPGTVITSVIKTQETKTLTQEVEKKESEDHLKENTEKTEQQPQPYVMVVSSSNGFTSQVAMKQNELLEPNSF

| Sequence | binding signal [1] | binding signal [2] | binding signal [3] | binding signal [4] | binding signal [5] | binding signal [6] | binding signal [7] | binding signal [8] | binding signal [9] |
| --- | --- | --- | --- | --- | --- | --- | --- | --- | --- |
| CTGGTT | 1.36 fold enrichment (6-mer frequency, TF over GST control) | 1.3 fold enrichment (6-mer frequency, TF over GST control) | 1.2 fold enrichment (6-mer frequency, TF over GST control) | 1.31 fold enrichment (6-mer frequency, TF over GST control) | 1.31 fold enrichment (6-mer frequency, TF over GST control) | 1.18 fold enrichment (6-mer frequency, TF over GST control) | 1.45 fold enrichment (6-mer frequency, TF over GST control) | 1.24 fold enrichment (6-mer frequency, TF over GST control) | 1.21 fold enrichment (6-mer frequency, TF over GST control) |
| TTTCTA | 1.3 fold enrichment (6-mer frequency, TF over GST control) | 1.39 fold enrichment (6-mer frequency, TF over GST control) | 1.29 fold enrichment (6-mer frequency, TF over GST control) | 1.34 fold enrichment (6-mer frequency, TF over GST control) | 1.28 fold enrichment (6-mer frequency, TF over GST control) | 1.36 fold enrichment (6-mer frequency, TF over GST control) | 1.36 fold enrichment (6-mer frequency, TF over GST control) | 1.19 fold enrichment (6-mer frequency, TF over GST control) | 1.26 fold enrichment (6-mer frequency, TF over GST control) |
| TTCGTA | 1.32 fold enrichment (6-mer frequency, TF over GST control) | 1.44 fold enrichment (6-mer frequency, TF over GST control) | 1.29 fold enrichment (6-mer frequency, TF over GST control) | 1.38 fold enrichment (6-mer frequency, TF over GST control) | 1.35 fold enrichment (6-mer frequency, TF over GST control) | 1.34 fold enrichment (6-mer frequency, TF over GST control) | 1.24 fold enrichment (6-mer frequency, TF over GST control) | 1.35 fold enrichment (6-mer frequency, TF over GST control) | 1.41 fold enrichment (6-mer frequency, TF over GST control) |
| TCGCTA | 1.17 fold enrichment (6-mer frequency, TF over GST control) | 1.09 fold enrichment (6-mer frequency, TF over GST control) | 1.24 fold enrichment (6-mer frequency, TF over GST control) | 1.07 fold enrichment (6-mer frequency, TF over GST control) | 1.11 fold enrichment (6-mer frequency, TF over GST control) | 1.02 fold enrichment (6-mer frequency, TF over GST control) | 1.04 fold enrichment (6-mer frequency, TF over GST control) | 1.05 fold enrichment (6-mer frequency, TF over GST control) | 1.23 fold enrichment (6-mer frequency, TF over GST control) |
| CATCTA | 1.22 fold enrichment (6-mer frequency, TF over GST control) | 1.3 fold enrichment (6-mer frequency, TF over GST control) | 1.25 fold enrichment (6-mer frequency, TF over GST control) | 1.11 fold enrichment (6-mer frequency, TF over GST control) | 1.25 fold enrichment (6-mer frequency, TF over GST control) | 1.18 fold enrichment (6-mer frequency, TF over GST control) | 1.16 fold enrichment (6-mer frequency, TF over GST control) | 1.17 fold enrichment (6-mer frequency, TF over GST control) | 1.13 fold enrichment (6-mer frequency, TF over GST control) |
| ATTCCT | 1.46 fold enrichment (6-mer frequency, TF over GST control) | 1.37 fold enrichment (6-mer frequency, TF over GST control) | 1.28 fold enrichment (6-mer frequency, TF over GST control) | 1.27 fold enrichment (6-mer frequency, TF over GST control) | 1.42 fold enrichment (6-mer frequency, TF over GST control) | 1.34 fold enrichment (6-mer frequency, TF over GST control) | 1.46 fold enrichment (6-mer frequency, TF over GST control) | 1.43 fold enrichment (6-mer frequency, TF over GST control) | 1.3 fold enrichment (6-mer frequency, TF over GST control) |
| TTCCGA | 1.64 fold enrichment (6-mer frequency, TF over GST control) | 1.62 fold enrichment (6-mer frequency, TF over GST control) | 1.43 fold enrichment (6-mer frequency, TF over GST control) | 1.66 fold enrichment (6-mer frequency, TF over GST control) | 1.44 fold enrichment (6-mer frequency, TF over GST control) | 1.71 fold enrichment (6-mer frequency, TF over GST control) | 1.62 fold enrichment (6-mer frequency, TF over GST control) | 1.44 fold enrichment (6-mer frequency, TF over GST control) | 1.68 fold enrichment (6-mer frequency, TF over GST control) |
